# Assay results as given in ChEMBL document CHEMBL1961873, “Compounds: GSK PKIS; Assays: Nanosyn kinase panel” (2012).
# Legend:
# [1] = molecular target: Sphingosine kinase 1 (Homo sapiens) (UniProt Q9NYA1); details: at 1 µM;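 note: mean SPHK1 inhibition value reported from the GSK PKIS kinase panel screen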
# [2] = molecular target: T1, Sphingosine kinase 2 (Homo sapiens) (UniProt Q9NRA0); details: at 0.1 µM
# T1 sequence (whole entry): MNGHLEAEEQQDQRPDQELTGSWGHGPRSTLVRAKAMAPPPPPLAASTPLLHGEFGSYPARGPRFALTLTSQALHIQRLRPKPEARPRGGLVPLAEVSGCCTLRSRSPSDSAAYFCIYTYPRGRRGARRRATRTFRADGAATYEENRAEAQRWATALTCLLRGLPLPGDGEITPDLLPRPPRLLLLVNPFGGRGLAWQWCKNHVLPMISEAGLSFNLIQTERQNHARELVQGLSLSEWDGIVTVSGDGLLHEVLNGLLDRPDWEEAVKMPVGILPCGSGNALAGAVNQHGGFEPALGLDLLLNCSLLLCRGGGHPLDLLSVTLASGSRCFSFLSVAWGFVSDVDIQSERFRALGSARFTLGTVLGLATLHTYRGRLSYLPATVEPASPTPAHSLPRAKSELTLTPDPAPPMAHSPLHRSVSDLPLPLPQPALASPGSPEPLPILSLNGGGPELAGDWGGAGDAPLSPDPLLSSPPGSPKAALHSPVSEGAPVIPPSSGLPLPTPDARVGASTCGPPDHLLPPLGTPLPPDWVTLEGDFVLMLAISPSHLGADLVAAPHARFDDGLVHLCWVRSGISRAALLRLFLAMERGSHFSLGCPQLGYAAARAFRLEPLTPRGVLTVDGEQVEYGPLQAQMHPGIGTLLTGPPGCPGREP
# [3] = molecular target: T1, Sphingosine kinase 2 (Homo sapiens); details: at 1 µM
# [4] = molecular target: Casein kinase II subunit alpha (Homo sapiens) (UniProt P68400); details: at 0.1 µM
# [5] = molecular target: Casein kinase II subunit alpha (Homo sapiens) (UniProt P68400); details: at 1 µM
# [6] = molecular target: T2, Inhibitor of nuclear factor kappa-B kinase subunit alpha (Homo sapiens) (UniProt O15111); details: at 0.1 µM
# T2 sequence (whole entry): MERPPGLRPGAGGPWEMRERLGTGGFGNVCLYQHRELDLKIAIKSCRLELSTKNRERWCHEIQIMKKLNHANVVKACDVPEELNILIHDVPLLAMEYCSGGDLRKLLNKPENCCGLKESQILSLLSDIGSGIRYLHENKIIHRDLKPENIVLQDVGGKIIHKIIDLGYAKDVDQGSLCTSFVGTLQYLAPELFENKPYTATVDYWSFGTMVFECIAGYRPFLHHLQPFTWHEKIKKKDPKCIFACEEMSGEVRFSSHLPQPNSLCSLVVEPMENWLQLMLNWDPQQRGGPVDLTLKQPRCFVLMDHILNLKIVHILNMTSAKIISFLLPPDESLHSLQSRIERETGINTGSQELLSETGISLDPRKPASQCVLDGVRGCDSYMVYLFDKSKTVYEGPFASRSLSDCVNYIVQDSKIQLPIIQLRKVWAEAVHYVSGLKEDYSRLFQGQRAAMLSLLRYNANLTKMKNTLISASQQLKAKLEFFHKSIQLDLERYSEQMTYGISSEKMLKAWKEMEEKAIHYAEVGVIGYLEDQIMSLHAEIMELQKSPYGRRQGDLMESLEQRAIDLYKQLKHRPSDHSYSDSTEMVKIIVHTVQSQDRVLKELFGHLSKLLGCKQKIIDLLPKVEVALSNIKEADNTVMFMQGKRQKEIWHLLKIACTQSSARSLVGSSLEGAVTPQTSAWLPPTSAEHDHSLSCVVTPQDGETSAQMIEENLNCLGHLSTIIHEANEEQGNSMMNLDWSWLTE
# [7] = molecular target: T2, Inhibitor of nuclear factor kappa-B kinase subunit alpha (Homo sapiens); details: at 1 µM
# [8] = molecular target: T3, Inhibitor of nuclear factor kappa-B kinase subunit beta (Homo sapiens) (UniProt O14920); details: at 0.1 µM
# T3 sequence (whole entry): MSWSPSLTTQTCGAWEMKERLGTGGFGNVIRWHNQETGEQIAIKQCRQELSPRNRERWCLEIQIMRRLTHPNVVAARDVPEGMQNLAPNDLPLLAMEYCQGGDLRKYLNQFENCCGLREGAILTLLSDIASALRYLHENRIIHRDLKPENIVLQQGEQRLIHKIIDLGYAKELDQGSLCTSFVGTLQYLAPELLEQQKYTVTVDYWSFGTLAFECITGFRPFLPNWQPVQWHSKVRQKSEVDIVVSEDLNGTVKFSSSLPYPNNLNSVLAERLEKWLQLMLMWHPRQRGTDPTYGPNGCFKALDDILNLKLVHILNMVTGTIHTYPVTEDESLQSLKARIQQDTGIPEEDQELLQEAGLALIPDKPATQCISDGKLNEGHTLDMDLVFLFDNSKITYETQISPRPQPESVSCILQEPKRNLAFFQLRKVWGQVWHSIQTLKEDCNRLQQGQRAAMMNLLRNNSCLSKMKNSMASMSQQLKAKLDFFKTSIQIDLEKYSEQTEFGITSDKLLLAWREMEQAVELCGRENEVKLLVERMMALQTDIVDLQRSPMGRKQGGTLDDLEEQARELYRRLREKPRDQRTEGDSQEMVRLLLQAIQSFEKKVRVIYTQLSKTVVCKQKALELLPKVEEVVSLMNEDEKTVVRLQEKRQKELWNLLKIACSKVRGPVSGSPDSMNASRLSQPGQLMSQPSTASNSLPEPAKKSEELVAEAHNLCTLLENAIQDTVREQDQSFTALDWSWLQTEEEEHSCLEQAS
# [9] = molecular target: T3, Inhibitor of nuclear factor kappa-B kinase subunit beta (Homo sapiens); details: at 1 µM
# [10] = molecular target: T4, Inhibitor of nuclear factor kappa-B kinase subunit epsilon (Homo sapiens) (UniProt Q14164); details: at 0.1 µM
# T4 sequence (whole entry): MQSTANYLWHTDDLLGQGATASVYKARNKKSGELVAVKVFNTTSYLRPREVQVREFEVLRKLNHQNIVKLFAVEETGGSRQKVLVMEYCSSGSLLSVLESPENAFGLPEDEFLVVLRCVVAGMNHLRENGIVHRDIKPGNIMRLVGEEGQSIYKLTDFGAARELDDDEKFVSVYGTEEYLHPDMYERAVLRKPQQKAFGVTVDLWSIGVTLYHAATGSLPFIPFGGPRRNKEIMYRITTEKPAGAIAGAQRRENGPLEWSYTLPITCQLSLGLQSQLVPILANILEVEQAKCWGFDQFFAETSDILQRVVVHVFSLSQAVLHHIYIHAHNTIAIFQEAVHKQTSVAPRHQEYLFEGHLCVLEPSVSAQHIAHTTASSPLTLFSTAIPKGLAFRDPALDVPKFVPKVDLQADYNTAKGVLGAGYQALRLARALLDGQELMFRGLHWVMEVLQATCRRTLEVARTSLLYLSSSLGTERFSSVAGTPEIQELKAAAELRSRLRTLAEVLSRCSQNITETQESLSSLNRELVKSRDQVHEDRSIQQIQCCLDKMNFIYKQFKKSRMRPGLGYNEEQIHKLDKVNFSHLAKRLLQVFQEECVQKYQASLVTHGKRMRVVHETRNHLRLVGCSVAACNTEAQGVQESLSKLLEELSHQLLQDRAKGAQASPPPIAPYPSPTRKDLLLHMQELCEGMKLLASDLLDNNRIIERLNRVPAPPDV
# [11] = molecular target: T4, Inhibitor of nuclear factor kappa-B kinase subunit epsilon (Homo sapiens); details: at 1 µM
# [12] = molecular target: T5, Serine/threonine-protein kinase Nek1 (Homo sapiens) (UniProt Q96PY6); details: at 0.1 µM
# T5 sequence (whole entry): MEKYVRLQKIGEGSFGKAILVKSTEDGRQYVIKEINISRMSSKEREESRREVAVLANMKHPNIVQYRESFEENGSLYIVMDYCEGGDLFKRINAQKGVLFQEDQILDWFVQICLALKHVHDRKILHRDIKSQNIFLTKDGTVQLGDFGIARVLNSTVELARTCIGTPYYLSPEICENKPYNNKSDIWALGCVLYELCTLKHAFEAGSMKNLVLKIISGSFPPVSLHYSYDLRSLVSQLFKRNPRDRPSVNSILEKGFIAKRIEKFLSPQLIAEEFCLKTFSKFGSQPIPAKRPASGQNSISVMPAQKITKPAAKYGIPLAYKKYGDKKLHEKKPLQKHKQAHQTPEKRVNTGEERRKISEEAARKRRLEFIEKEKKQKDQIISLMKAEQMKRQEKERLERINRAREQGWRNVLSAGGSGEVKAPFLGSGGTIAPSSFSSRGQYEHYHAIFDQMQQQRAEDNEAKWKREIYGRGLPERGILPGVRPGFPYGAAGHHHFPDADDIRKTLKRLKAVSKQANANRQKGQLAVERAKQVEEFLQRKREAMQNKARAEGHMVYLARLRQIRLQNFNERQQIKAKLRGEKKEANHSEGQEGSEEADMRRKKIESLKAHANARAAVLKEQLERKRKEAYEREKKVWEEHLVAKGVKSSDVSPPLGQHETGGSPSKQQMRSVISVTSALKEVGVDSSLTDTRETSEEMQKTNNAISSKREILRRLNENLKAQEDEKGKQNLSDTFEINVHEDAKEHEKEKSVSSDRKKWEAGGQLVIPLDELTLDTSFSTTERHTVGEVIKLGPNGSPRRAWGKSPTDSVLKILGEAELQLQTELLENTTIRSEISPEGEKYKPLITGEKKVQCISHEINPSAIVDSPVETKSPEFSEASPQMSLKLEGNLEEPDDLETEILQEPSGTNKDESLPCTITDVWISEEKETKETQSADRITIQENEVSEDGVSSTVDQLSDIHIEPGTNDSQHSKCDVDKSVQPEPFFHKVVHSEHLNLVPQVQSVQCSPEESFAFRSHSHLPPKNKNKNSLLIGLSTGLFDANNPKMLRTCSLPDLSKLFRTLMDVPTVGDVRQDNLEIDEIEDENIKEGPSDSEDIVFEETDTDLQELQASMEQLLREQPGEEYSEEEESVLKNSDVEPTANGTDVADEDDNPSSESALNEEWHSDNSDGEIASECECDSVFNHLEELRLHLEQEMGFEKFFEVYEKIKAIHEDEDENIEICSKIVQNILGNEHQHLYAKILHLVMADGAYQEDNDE
# [13] = molecular target: T5, Serine/threonine-protein kinase Nek1 (Homo sapiens); details: at 1 µM
# [14] = molecular target: T6, Serine/threonine-protein kinase Nek2 (Homo sapiens) (UniProt P51955); details: at 0.1 µM
# T6 sequence (whole entry): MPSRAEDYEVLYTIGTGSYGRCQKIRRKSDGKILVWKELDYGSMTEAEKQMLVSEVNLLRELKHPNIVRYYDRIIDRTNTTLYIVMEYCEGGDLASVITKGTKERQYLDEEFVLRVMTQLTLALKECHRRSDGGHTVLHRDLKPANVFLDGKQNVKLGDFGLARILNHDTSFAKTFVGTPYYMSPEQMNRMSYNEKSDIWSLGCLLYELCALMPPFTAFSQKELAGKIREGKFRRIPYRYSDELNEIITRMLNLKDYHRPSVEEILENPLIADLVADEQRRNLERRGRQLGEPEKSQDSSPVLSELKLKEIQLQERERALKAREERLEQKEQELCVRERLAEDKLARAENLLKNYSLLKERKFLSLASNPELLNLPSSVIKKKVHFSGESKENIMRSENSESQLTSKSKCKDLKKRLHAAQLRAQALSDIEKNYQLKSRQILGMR
# [15] = molecular target: T6, Serine/threonine-protein kinase Nek2 (Homo sapiens); details: at 1 µM
# [16] = molecular target: Serine/threonine-protein kinase Nek6 (Homo sapiens) (UniProt Q9HC98); details: at 0.1 µM
# [17] = molecular target: Serine/threonine-protein kinase Nek6 (Homo sapiens) (UniProt Q9HC98); details: at 1 µM
# [18] = molecular target: Serine/threonine-protein kinase Nek7 (Homo sapiens) (UniProt Q8TDX7); details: at 0.1 µM
# [19] = molecular target: Serine/threonine-protein kinase Nek7 (Homo sapiens) (UniProt Q8TDX7); details: at 1 µM
# [20] = molecular target: T7, Serine/threonine-protein kinase Nek9 (Homo sapiens) (UniProt Q8TD19); details: at 0.1 µM;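 note: reported value is the mean percent inhibition of NEK9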
# T7 sequence (whole entry): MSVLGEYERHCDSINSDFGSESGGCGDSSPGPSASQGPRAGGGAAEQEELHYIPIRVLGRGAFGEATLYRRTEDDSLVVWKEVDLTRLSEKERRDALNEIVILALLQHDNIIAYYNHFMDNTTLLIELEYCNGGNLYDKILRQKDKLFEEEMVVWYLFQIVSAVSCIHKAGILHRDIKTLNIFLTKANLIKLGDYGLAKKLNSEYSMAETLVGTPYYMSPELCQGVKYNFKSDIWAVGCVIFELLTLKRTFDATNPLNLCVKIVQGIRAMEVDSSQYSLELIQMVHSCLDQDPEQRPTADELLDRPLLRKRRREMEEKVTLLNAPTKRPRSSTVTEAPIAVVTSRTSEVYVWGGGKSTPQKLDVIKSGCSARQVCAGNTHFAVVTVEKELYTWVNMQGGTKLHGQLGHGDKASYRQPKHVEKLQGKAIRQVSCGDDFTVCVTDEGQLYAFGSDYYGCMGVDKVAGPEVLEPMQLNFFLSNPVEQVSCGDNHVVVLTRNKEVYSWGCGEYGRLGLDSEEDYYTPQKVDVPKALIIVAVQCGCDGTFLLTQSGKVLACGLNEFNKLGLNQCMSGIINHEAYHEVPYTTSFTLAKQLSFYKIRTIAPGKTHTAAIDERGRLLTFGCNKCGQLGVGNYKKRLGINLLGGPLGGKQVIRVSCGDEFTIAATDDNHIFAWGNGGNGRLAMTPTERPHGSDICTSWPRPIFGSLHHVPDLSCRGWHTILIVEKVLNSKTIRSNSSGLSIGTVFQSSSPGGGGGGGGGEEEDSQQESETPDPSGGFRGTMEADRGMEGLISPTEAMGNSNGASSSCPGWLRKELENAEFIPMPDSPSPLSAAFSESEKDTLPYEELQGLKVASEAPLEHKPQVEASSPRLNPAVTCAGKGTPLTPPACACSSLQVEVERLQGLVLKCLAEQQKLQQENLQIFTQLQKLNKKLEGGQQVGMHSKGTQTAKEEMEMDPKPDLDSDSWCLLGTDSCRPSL
# Chain of Casein kinase II subunit alpha (Homo sapiens) (P68400 whole entry, looked up): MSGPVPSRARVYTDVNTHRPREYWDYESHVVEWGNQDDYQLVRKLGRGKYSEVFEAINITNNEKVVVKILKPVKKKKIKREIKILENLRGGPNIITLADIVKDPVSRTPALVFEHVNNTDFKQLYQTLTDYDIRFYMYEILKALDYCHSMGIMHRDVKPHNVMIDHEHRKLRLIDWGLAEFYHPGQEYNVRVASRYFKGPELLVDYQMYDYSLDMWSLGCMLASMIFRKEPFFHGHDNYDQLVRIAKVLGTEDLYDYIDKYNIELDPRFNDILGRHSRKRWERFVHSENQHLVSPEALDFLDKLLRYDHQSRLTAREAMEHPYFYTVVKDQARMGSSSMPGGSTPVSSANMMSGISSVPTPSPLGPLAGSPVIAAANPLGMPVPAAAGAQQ
# Chain of Serine/threonine-protein kinase Nek6 (Homo sapiens) (Q9HC98 whole entry): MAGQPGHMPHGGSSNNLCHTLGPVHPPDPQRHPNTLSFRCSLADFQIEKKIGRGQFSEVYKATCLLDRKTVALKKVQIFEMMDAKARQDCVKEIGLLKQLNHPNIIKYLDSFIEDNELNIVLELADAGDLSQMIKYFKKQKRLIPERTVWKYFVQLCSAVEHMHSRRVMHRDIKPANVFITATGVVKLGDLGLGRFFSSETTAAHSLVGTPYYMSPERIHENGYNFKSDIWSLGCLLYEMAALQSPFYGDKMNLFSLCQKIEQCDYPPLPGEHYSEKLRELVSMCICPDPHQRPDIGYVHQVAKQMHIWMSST
# Chain of Serine/threonine-protein kinase Nek7 (Homo sapiens) (Q8TDX7 whole entry, looked up): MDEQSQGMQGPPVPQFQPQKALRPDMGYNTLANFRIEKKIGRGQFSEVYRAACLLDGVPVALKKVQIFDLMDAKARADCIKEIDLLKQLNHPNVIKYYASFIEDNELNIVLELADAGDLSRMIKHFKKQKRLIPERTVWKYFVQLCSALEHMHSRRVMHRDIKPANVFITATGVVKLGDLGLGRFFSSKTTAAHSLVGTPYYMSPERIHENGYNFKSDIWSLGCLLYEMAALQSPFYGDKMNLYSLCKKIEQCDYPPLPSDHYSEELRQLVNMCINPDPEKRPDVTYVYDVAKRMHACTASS
# Chain of Sphingosine kinase 1 (Homo sapiens) (Q9NYA1 whole entry): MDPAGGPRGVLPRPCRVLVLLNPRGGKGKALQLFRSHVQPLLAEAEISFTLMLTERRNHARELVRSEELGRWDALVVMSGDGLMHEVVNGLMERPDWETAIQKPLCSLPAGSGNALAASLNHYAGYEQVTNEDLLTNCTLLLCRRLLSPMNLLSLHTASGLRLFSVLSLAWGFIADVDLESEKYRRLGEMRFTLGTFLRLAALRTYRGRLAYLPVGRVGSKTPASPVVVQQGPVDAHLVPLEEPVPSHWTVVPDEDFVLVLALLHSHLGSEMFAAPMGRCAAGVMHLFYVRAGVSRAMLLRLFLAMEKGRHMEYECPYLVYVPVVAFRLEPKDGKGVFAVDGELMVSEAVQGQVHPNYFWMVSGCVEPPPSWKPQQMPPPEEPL
smiles,measurement,setting,value
CS(=O)(=O)CCNCc1nc(-c2ccc3ncnc(Nc4ccc(OCc5cccc(C(F)(F)F)c5)cc4)c3c2)cs1,inhibition,[1],1.3%
same,inhibition,[2],0.09%
same,inhibition,[3],-0.46%
same,inhibition,[4],-0.05%
same,inhibition,[5],1.3%
same,inhibition,[6],-2.52%
same,inhibition,[7],-0.52%
same,inhibition,[8],3.26%
same,inhibition,[9],1.84%
same,inhibition,[10],-0.33%
same,inhibition,[11],2.82%
same,inhibition,[12],1.67%
same,inhibition,[13],3.9%
same,inhibition,[14],2.86%
same,inhibition,[15],0.5%
same,inhibition,[16],-0.59%
same,inhibition,[17],2.66%
same,inhibition,[18],1.6%
same,inhibition,[19],5.52%
same,inhibition,[20],3.06%
